According to PubChem BioAssay (NCI):
This is part of a sample that, as a whole, favours compounds with a hit. Of some 83,000 tested, about 20% had one in any assay.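 Single-dose data. Exposure time 48 hours. Values below 10 considered active.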 The source made the active and inactive calls.

What was measured:
Experiment in all cases: NCI-60 one-dose screen, 48 h (100 = growth as untreated, 0 = no growth, -100 = all killed)
Details in all cases: 10 µM unless noted
[1] = test system: HCT-15 colon
[2] = test system: HT29 colon
[3] = test system: SNB-75 CNS
[4] = test system: SNB-19 CNS
[5] = test system: U251 CNS
[6] = test system: PC-3 prostate
[7] = test system: SK-MEL-5 melanoma
[8] = test system: UACC-62 melanoma
[9] = test system: LOX IMVI melanoma
[10] = test system: SK-MEL-28 melanoma
[11] = test system: SK-MEL-2 melanoma
[12] = test system: EKVX NSCLC
[13] = test system: SN12C renal
[14] = test system: UO-31 renal
[15] = test system: ACHN renal
[16] = test system: CAKI-1 renal
[17] = test system: A498 renal
[18] = test system: CCRF-CEM leukemia
[19] = test system: MOLT-4 leukemia
[20] = test system: TK-10 renal

Measured: growth

Cc1cc(C(=O)Nc2cc(Nc3ncccc3-c3ncnc4nc[nH]c34)ccc2F)cc(C(C)(C)C#N)c1
active: [8] 3.75% | [9] -9.5% | [11] 8.76% | [17] -22.8%
inactive: [1] 42.7% | [2] 24.1% | [3] 79.5% | [4] 61.8% | [5] 51.1% | [6] 57.8% | [7] 27.1% | [10] 10.9% | [12] 56% | [13] 50.6% | [14] 10.1% | [15] 30.5% | [16] 25.1% | [18] 42.4% | [19] 53.2%

Cc1ccc(OCCOCCOCCOCCOc2ccc(C)n(O)c2=S)c(=S)n1O
active: [5] 9.43% | [7] -15.8% | [8] -0.19% | [9] 4.26% | [14] -1.11% | [16] 8.11% | [18] 1.1% | [19] 6.72%
inactive: [1] 28.5% | [2] 23.9% | [3] 33.1% | [4] 15.3% | [6] 32.7% | [10] 31% | [11] 12.1% | [12] 17.3% | [13] 13.1% | [20] 33.3% | [15] 12.7%

COc1cc2cc(Oc3ccc(NC(=O)Nc4ccc(Cl)c(Cl)c4)cc3)c(C)nc2cc1OCCN1CCCCC1
active: [6] -30.2% | [18] 9.57%
inactive: [1] 71.6% | [2] 19.9% | [3] 96.8% | [4] 99.3% | [5] 53.2% | [7] 89% | [8] 106% | [9] 99.1% | [10] 98.2% | [11] 124% | [12] 99.8% | [13] 101% | [14] 88.2% | [15] 106% | [16] 78% | [17] 86.8% | [19] 64.6%

COc1ccc(-c2cc(-c3ccc(N(C)C)cc3)nc(NC(=O)c3cccnc3)n2)cc1
inactive: [1] 95% | [2] 108% | [3] 99% | [4] 93.2% | [5] 98.9% | [6] 90.3% | [7] 97.1% | [8] 95.1% | [9] 97.1% | [10] 106% | [11] 111% | [12] 96.6% | [13] 97.5% | [14] 80.6% | [20] 117% | [15] 95.6% | [16] 92.6% | [18] 104% | [19] 98%

Cc1ccc(C(=O)Nc2ccc(CN3CCN(C)CC3)c(C(F)(F)F)c2)cc1C#Cc1cnc(N)c2ccccc12
active: [1] -69.2% | [2] -12.8% | [3] -70.4% | [4] -66.1% | [5] -70.5% | [6] 3.18% | [7] -85.4% | [8] 4.11% | [9] -94.5% | [10] -86% | [11] -26.6% | [14] -34.9% | [15] -91.8% | [16] -81.6% | [17] -32.5% | [18] -15.7% | [19] -45.2%
inactive: [12] 36% | [13] 11.3%

C#CCOc1cccc(Nc2ncnc3c(NC(=O)CCl)cccc23)c1
inactive: [3] 74.8% | [4] 20.1% | [8] 21.8% | [10] 75% | [11] 36.5% | [14] 35.4% | [16] 54.9% | [17] 101%
active: [1] -37.9% | [2] -77.1% | [5] -69.2% | [6] 2.88% | [7] -89.2% | [9] -79.7% | [12] -19.8% | [13] 6.82% | [15] -72.4% | [18] -57.5% | [19] -12.7%

COC(=O)c1nc(-c2ccccc2)oc1S(=O)(=O)NCC(c1ccc(Cl)cc1)N1CCCCC1 (centres undefined)
active: [18] -19.2% | [19] 1.79%
inactive: [1] 49.1% | [2] 45.8% | [3] 79% | [4] 81.1% | [5] 59.6% | [6] 58.3% | [7] 86% | [8] 85.5% | [9] 43.9% | [10] 99.7% | [11] 93.8% | [12] 104% | [13] 75.5% | [14] 61.2% | [20] 67.3% | [15] 68.2% | [16] 49.4%

O=C(Nc1ccc2[nH]ncc2c1)c1csc(Nc2ccccc2)n1
inactive: [1] 16.9% | [2] 11.8% | [3] 36% | [4] 30.1% | [5] 28.7% | [6] 38.7% | [7] 12.3% | [8] 26.8% | [9] 40.8% | [10] 64.1% | [11] 29.6% | [12] 45.8% | [13] 41.1% | [14] 45.5% | [20] 48.1% | [15] 56.5% | [16] 36.5% | [18] 19.4% | [19] 43.9%

CN(C)c1ccc(/C=C/C2=[N+](C)c3ccccc3C2(C)C)cc1
inactive: [1] 39.5% | [2] 12.5% | [3] 36.3% | [4] 13.2% | [5] 19.2% | [9] 15.2% | [10] 35.4% | [11] 16.4% | [12] 22.6% | [14] 19.4% | [15] 14% | [16] 29.3% | [17] 66.6% | [18] 11.9%
active: [6] 4.64% | [7] -4.87% | [8] 9.39% | [13] -9.66% | [19] -6.54%

CCOc1ccc(N2C(=O)CCSC2=S)cc1
inactive: [1] 101% | [2] 106% | [3] 90.5% | [4] 94.7% | [5] 102% | [6] 93.3% | [7] 98.9% | [8] 91.9% | [9] 96.5% | [10] 108% | [11] 102% | [12] 95.5% | [13] 101% | [14] 85.5% | [15] 101% | [16] 96.4% | [17] 102% | [18] 108% | [19] 104%

COc1ccc(/C=C2/CCc3cc4ccc(OC)cc4[o+]c32)c(O)c1
inactive: [2] 29.6% | [3] 90.9% | [4] 63.1% | [5] 69.4% | [7] 67.8% | [8] 47.5% | [10] 47.8% | [11] 85.6% | [12] 75.7% | [13] 13.6% | [20] 135% | [15] 34.3% | [16] 81%
active: [1] 4.44% | [6] 8.84% | [9] 7.79% | [14] -28.7% | [18] 9.94% | [19] 0.523%

CCOC(=O)C1=C(c2ccccc2)N=C2SC=C(c3cccc([N+](=O)[O-])c3)N2C1c1ccc(O)cc1 (centres undefined)
inactive: [1] 97.7% | [2] 105% | [3] 91.4% | [4] 97% | [5] 96.6% | [6] 94.8% | [7] 97.7% | [8] 92.7% | [9] 95.4% | [10] 104% | [11] 96.7% | [12] 99.3% | [13] 96% | [14] 91% | [20] 104% | [15] 106% | [16] 94.3% | [17] 78.9% | [19] 111%

CC(=O)Oc1ccccc1C(=O)N(Cc1ccc2c(Cl)cc(Cl)c(O)c2n1)c1ccccc1
inactive: [1] 23.8% | [2] 89.4% | [3] 51.2% | [4] 42% | [5] 27.6% | [6] 34% | [7] 41.5% | [8] 29.3% | [9] 38.5% | [10] 58.3% | [11] 66.7% | [12] 37.4% | [13] 46.8% | [14] 29.9% | [20] 81.3% | [15] 33.8% | [16] 38.9% | [18] 31.3% | [19] 38.7%

CCCN1C2CCC1/C(=C\c1ccc(OC)cc1)C(=O)/C2=C/c1ccc(OC)cc1
inactive: [1] 71.1% | [2] 58% | [3] 84.9% | [4] 86.7% | [5] 70.3% | [6] 64% | [7] 64.1% | [8] 49.7% | [9] 74.8% | [10] 82.7% | [11] 72.5% | [12] 77.6% | [13] 75% | [14] 56.3% | [15] 81.6% | [16] 74.4% | [17] 80% | [18] 67.4% | [19] 55%

C=C1/C(=C\C=C2/CCC[C@]3(C)[C@@H]([C@H](C)CCCC(C)(C)O)CC[C@@H]23)C[C@@H](OC(=O)CBr)C[C@@H]1O
inactive: [1] 54.6% | [2] 39.2% | [3] 49.1% | [4] 94.6% | [5] 70.6% | [6] 40% | [7] 84.7% | [8] 69% | [10] 93.6% | [11] 99.7% | [12] 52.4% | [13] 85.2% | [20] 88.2%
active: [9] -50.9% | [14] -100% | [15] -29.7% | [16] -30.4% | [18] -50.7% | [19] -52.6%

Cc1ccc(Nc2cc(N)nc(N)n2)cc1
inactive: [1] 104% | [2] 103% | [3] 84.2% | [4] 110% | [5] 109% | [6] 98% | [7] 98.2% | [8] 97.2% | [9] 97.9% | [10] 105% | [11] 112% | [12] 95.7% | [13] 110% | [14] 87.7% | [15] 102% | [16] 87.1% | [17] 105% | [18] 107% | [19] 91.3%
